Reference: PubChem BioAssay AID1778 (Sanford-Burnham Center for Chemical Genomics, 2009)
Out of some 290,000 compounds screened, about 260 (0.09%) were called active. The sample holds actives, similar compounds and a random draw of the others, so the mix is not that of the screen. Rule as the data show it: active = inhibition above about 50%; inactive = the rest. Measured potencies and affinities stand elsewhere.

Molecular target: Kappa-type opioid receptor (Homo sapiens) (UniProt P41145)
Assay: KOR antagonists, beta-arrestin recruitment, cell-based, luminescence, uHTS (AID 1778)
Details: antagonist mode, stronger effect = higher value; at 10 µM unless noted

Sequence of Kappa-type opioid receptor (Homo sapiens) (P41145 whole entry, looked up): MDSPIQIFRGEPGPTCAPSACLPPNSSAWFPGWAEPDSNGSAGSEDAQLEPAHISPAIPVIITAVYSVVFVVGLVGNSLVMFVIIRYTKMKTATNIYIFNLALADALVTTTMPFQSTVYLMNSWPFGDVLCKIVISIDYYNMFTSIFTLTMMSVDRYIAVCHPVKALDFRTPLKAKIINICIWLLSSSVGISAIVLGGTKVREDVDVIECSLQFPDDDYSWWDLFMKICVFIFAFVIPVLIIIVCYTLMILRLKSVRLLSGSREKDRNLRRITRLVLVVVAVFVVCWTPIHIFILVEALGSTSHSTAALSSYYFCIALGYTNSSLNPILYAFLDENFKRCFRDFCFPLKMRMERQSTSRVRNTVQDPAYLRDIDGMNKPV

Row | Structure (SMILES) | inhibition
1 | O=C(NCCN1CCOCC1)C(=O)NCc1ccc2c(c1)OCO2 | -60.9% [at 20 µM] (inactive)
2 | COC(=O)CCC(=O)Nc1c(C)n(C)n(-c2ccccc2)c1=O | 22.3% [at 20 µM] (inactive)
3 | Cc1cc([N+](=O)[O-])nn1CC(=O)NCCc1c[nH]c2ccccc12 | 4.9% (inactive)
4 | O=C(CSc1ccc2nnc(-c3ccccn3)n2n1)NCc1ccco1 | -19.3% (inactive)
5 | CCOC(=O)/C(C#N)=C\c1ccco1 | -16.4% (inactive)
6 | COc1cccc(CN2CCN(C(=O)c3oc4c(F)cccc4c3C)CC2=O)c1 | -26.9% [at 20 µM] (inactive)
7 | O=[N+]([O-])c1cc(Cl)c2cccnc2c1O | 1.5% [at 20 µM] (inactive)
8 | CCOC(=O)C1CCN(S(=O)(=O)c2cc(C(=O)N3CCCCC3)ccc2OC)CC1 | 2.3% (inactive)
9 | Cc1cnc(C)c(N2CCN(Cc3nc(-c4ccccc4)no3)CC2)n1 | -15.2% (inactive)
10 | O=C(COC(=O)c1c(F)cccc1F)NCCNC(=O)COC(=O)c1c(F)cccc1F | -58.8% (inactive)
11 | Cc1csc(NC(=S)Nc2cccc(Cl)c2)n1 | 57.9% (active)
12 | CC(=O)c1sc(-c2ccccc2)cc1N | 4.5% (inactive)
13 | CN(C)CC(CCCCC(CN(C)C)C(=O)c1ccccc1)C(=O)c1ccccc1 (stereo not given) | 12.5% (inactive)
14 | CC1(C)Cc2c(sc3c4nnnn4c4nnnn4c23)CO1 | 56.4% (active)
15 | COc1cc(Br)cc(-c2nc3c(c(=O)[nH]c(=O)n3Cc3ccccc3)n2C)c1O | 7.6% (inactive)
16 | O=S1(=O)NC(=NCCc2ccccn2)c2ccccc21 | 20.9% (inactive)
17 | N#CC(=C1N=c2ccccc2=N1)c1c(O)[nH]c2ccccc12 | -33.6% (inactive)
18 | C/C(=N\NC(N)=S)c1ccccc1 | 11.9% (inactive)
19 | O=C1CC(Cc2ccccc2)C(=O)N1CCCn1ccnc1 (stereo not given) | -24.1% (inactive)
20 | C/C=C(/C)C(=O)O[C@@H]1c2cc3c(c(OC)c2-c2c(cc(OC)c(OC)c2OC)[C@@H](OC(C)=O)[C@@H](C)[C@H]1C)OCO3 | 10.7% (inactive)
21 | COc1cccc(C(=O)Oc2cc(C)[nH]c(=O)c2[N+](=O)[O-])c1OC | 6.3% (inactive)
22 | Cn1c(=O)c(C(=O)NCc2ccccc2Cl)c(O)c2ccccc21 | -41.3% [at 20 µM] (inactive)
23 | Oc1[nH]c(=S)sc1C=C1N=c2ccccc2=N1 | 6.5% (inactive)
24 | CCOc1ccc2nc(NC(=O)c3cnccn3)sc2c1 | -3.8% (inactive)

Row | Structure (SMILES) | inhibition
25 | CCNCc1cc(Cl)c(OCc2ccccc2)c(OCC)c1 | 12.3% (inactive)
26 | COc1ccc(C(=O)/C=C/C(=O)N(Cc2ccccc2OC)C(C(=O)NC2CCCCC2)c2ccncc2)c(O)c1 (stereo not given) | 12.2% (inactive)
27 | Cc1ccc(NC(=S)NCCCN2CCOCC2)cc1C | 50% (active)
28 | COC(=O)C1=C(C(=O)OC)[C@@H]2N(C)c3ccc(OC)cc3[C@@]23C[C@@H](C(=O)OC)N(C(=O)c2cccs2)C3=N1 | -29.4% [at 20 µM] (inactive)
29 | O=C(C1=C[C@H](c2ccccc2)C[C@H](OCc2ccc(CO)cc2)O1)N1CCN(Cc2ccc3c(c2)OCO3)CC1 | -13% (inactive)
30 | O=C1CN(C(=O)Cn2ncc(Cl)c(Cl)c2=O)c2ccccc2N1 | 53.5% (inactive)
31 | Oc1ccc2ccccc2c1/C=N/c1nccs1 | -15.8% (inactive)
32 | C/C(=N\NC(=O)COc1ccccc1-c1ccccc1)c1ccccn1 | 99% (active)
33 | COc1ccc(CNC(=O)Nc2cccc3ccccc23)cc1 | 7.6% (inactive)
34 | O=C(Nc1nnc(-c2ccc3c(c2)OCCO3)o1)c1ccc(Cc2ccccc2)cc1 | 51.8% (active)
35 | Cc1cccc(N2CCCn3c2nc2c3c(=O)n(CCN3CCOCC3)c(=O)n2C)c1 | -4% (inactive)
36 | Cc1cccc(C(=O)OCC(=O)Nc2ccc(N3CCCCC3)cc2)c1O | -7.8% (inactive)
37 | CNC(=O)CSc1nc2ccccc2c(=O)n1-c1cc(OC)ccc1OC | 0.7% (inactive)
38 | O=C1CC(C2CCCO2)C(=O)N1c1ccc(Cl)c(Cl)c1 (stereo not given) | -15.9% [at 20 µM] (inactive)
39 | CCCN1C2CCCC1CC(NC(=O)c1ccccc1OCC)C2 (stereo not given) | 12% (inactive)
40 | O=C(CN1CCN(c2ccc(F)cc2)CC1)OCc1ccccc1 | 21.3% (inactive)
41 | CCOc1ncccc1C(=O)NCCc1ccc(S(N)(=O)=O)cc1 | -2.5% (inactive)
42 | O=C1COc2ccc(C(=O)CSc3nnc(NCc4ccccc4)s3)cc2N1 | 21.4% (inactive)
43 | CC(=O)OCCCNc1cc(Sc2nc3ccccc3s2)c2nonc2c1[N+](=O)[O-] | -22.9% (inactive)
44 | O=C(NC1CC2CCCC(C1)N2Cc1ccccc1)c1ccc([N+](=O)[O-])cc1 (stereo not given) | 29.6% [at 20 µM] (inactive)
45 | Cc1cc(C)cc(Nc2nc3c(S(=O)(=O)c4ccccc4)nnn3c3ccccc23)c1 | -17.6% (inactive)
46 | CCCNS(=O)(=O)c1ccc(OCC(=O)N2CCCC2)cc1 | -18.5% [at 20 µM] (inactive)
47 | COCCOC(=O)c1[nH]c2c(c1C)C(=O)CC(c1ccc(OC)c(OC)c1)C2 (stereo not given) | -5.3% (inactive)
48 | N#CCCN(NC1=NS(=O)(=O)c2ccccc21)C(=O)c1ccccc1Br | 8.1% (inactive)

Row | Structure (SMILES) | inhibition
49 | COc1ccc(NC(=O)/C(Cl)=C(/Cl)S(=O)Cc2ccc(Cl)cc2)cn1 (stereo not given) | 48.8% (inactive)
50 | Oc1[nH]c2ccccc2c1N=NC(=S)N1CCOCC1 | 63.2% (active)
51 | CCCCCC(=O)N/N=C(\C)c1ccccn1 | 10.5% (inactive)
52 | CCN(CC)C(=O)Oc1ccc(Cl)c2cccnc12 | 16.1% [at 20 µM] (inactive)
53 | O=C1CC[C@@H](CN(Cc2ccccn2)Cc2nc(-c3ccc(C(F)(F)F)cc3)no2)N1 | 3.4% [at 20 µM] (inactive)
54 | C/C(=N\NC(=O)C(c1ccccc1)c1ccccc1)c1ccc(O)cc1 | -26.8% [at 20 µM] (inactive)
55 | COc1cc(NS(=O)(=O)c2ccc(C)cc2)c2ncccc2c1 | 7.9% (inactive)
56 | CCc1nnc(NC(=O)c2c(OC)cccc2OC)s1 | -5.6% (inactive)
57 | Cc1cccc(NC(=S)NC(NC(=O)OCc2ccccc2)C(Cl)(Cl)Cl)c1 (stereo not given) | -6.6% (inactive)
58 | C/C(=N\Nc1nc2ccccc2[nH]1)c1ccccn1 | 91.3% (active)
59 | O=C(/C=C/c1ccc([N+](=O)[O-])cc1)Oc1ccc(/C=N/NC(=O)c2ccncc2)cc1 | -27.5% (inactive)
60 | O=C(CC1C(=O)NCCN1Cc1cccc(Oc2ccccc2)c1)NCCCn1cccn1 (stereo not given) | -2.5% (inactive)
61 | CCCN1C2CCCC1CC(NC(=O)c1ccc(F)cc1)C2 (stereo not given) | 22.4% (inactive)
62 | N=C1SC(c2ccccc2)C(=O)N1c1ncc(Cc2ccccc2)s1 (stereo not given) | 1.3% (inactive)
63 | Cc1ccc(Cc2cnc(N3C(=N)SC(c4ccccc4)C3=O)s2)cc1 (stereo not given) | 37.3% (inactive)
64 | CC1=C(C(=O)Nc2ccccc2C)C(c2ccccc2)NC(=O)N1 (stereo not given) | -32.2% (inactive)
65 | Oc1[nH]c(N=C2N=c3ccccc3=N2)c2ccccc12 | 59.4% (active)
66 | Cc1cc(C(=O)Nc2nc(-c3ccccn3)cs2)ccc1[N+](=O)[O-] | 22.6% (inactive)
67 | O=C(Nc1nc2ccc(F)cc2s1)c1cccs1 | -4.2% (inactive)
68 | Oc1csc(Cc2nc(-c3ccc(Br)cc3)cs2)n1 | 8.7% (inactive)
69 | O=Cc1s/c(=N\S(=O)(=O)c2ccccc2)n(CCCCl)c1Cl | -16.2% (inactive)
70 | COc1ccc(N(CC(=O)Nc2ccc(S(=O)(=O)N3CCOCC3)cc2)S(=O)(=O)c2ccc(F)cc2)cc1 | 28.3% (inactive)
71 | O=C(N/N=C(\c1ccccc1)c1cccnc1)c1ccc(O)cc1 | 28.3% (inactive)
72 | CCOc1ccccc1N(C(=O)c1snc(C(N)=O)c1N)C(C(=O)NC1CCCC1)c1cccs1 (stereo not given) | -14.9% (inactive)

Row | Structure (SMILES) | inhibition
73 | COC(=O)c1c(NC(=O)CN2CCN(c3ncccn3)CC2)sc(C(N)=O)c1C | -4.1% (inactive)
74 | Cc1cc(C)cc(N2C(N)=NC(N)=NC2c2ccccc2F)c1 (stereo not given) | 1.5% (inactive)
75 | COc1ccc(CS(=O)(=O)/C(Cl)=C(/Cl)C(=O)Nc2ccc(OC)nc2)cc1 | 40.1% (inactive)
76 | c1coc(CN=C2NC(=NCc3ccco3)c3ccccc32)c1 | -31.2% (inactive)
77 | CN(C)S(=O)(=O)c1ccc(C(=O)Nc2nnc(-c3cccs3)o2)cc1 | -13% (inactive)
78 | COc1cc(/C=C/c2ccc3cccc(O)c3n2)cc(Br)c1OC | -20% (inactive)
79 | CC(=O)c1cccc(NC(=O)COC(=O)c2ccc(S(C)(=O)=O)c([N+](=O)[O-])c2)c1 | 18.1% (inactive)
80 | COc1cc(/C=C2\SC(=S)N(NC(=O)c3ccncc3)C2=O)ccc1O | 49.4% (inactive)
81 | COc1ccc(NC(=O)C(Cl)=C(Cl)Cl)cn1 | 8% (inactive)
82 | Cc1onc(-c2ccccc2)c1C(=O)N=C(N)c1ccc(C(F)(F)F)cc1 | 19.1% (inactive)
83 | Cc1cc(C)n2nc(SCC(=O)NC3CCCCC3)nc2n1 | -29.2% (inactive)
84 | CS(=O)(=O)c1ccc2nc(NC(=O)c3ccc(Cl)cc3)sc2c1 | -55% [at 20 µM] (inactive)
85 | O=C1/C(=C/c2ccc(O)c(O)c2)SC(=S)N1Nc1ccccc1 | 35.5% (inactive)
86 | Cc1csc(NC(=O)Nc2cccc(Cl)c2)n1 | -9.6% (inactive)
87 | CCN(CC)CCn1c2ccccc2c2cnc(N=CN(C)C)c(C#N)c21 | -24.3% (inactive)
88 | CCC(C(=O)NCc1cccs1)n1nc(C)n2c(cc3occc32)c1=O (stereo not given) | -9.9% (inactive)
89 | COc1ccc(CSc2cccc3cccnc23)cc1[N+](=O)[O-] | -30.5% (inactive)
90 | O=[N+]([O-])c1c(Nc2cccc(O)c2)cc(Cl)c2nonc12 | 114% [at 20 µM] (active)
91 | C[C@H](NC(=O)c1ccccc1)C(=O)Nc1nc(-c2ccccn2)cs1 | -31% (inactive)
92 | CCOC(=O)Nc1sc2nc(C)cc(C)c2c1-n1cccc1 | -25.7% (inactive)
93 | CSC(=S)N/N=C(\C)c1ccc(Br)cc1 | 46.1% (inactive)
94 | O=C(O)c1cc(Nc2cc(Cl)c3nonc3c2[N+](=O)[O-])ccc1O | -28% (inactive)
95 | CCc1cc2c(=O)[nH]c(-c3ccccn3)nc2s1 | 104% (active)
